# PubChem BioAssay (NCATS)
# Results filed as inconclusive are left out. Entries that show only a call come without a potency. Activity calls are given as the source filed them. Unless noted, calls follow the shape of the dose curve; as a rule, active = well fitted curve in the direction sought with a large enough effect; inconclusive = small, poorly fitted or top-dose-only effect, or another doubt; inactive = no such curve, though single readings can be large; an effect the other way counts as inactive or inconclusive.
# Legend:
# [1] = molecular target: Cytochrome P450 3A4 (Homo sapiens) (UniProt P08684); test: qHTS Assay for Activators of Cytochrome P450 3A4 (AID 885); also: nearly all actives have a fitted effect of over 65% in size
# Outline: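 Quantitative HTS format: compounds preincubated with 20nM human CYP3A4 and Luciferin-PPXE substrate at KM, reaction started by NADPH regeneration, stopped after 60 min, luciferase luminescence read 20 min later.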
# [2] = Confirmation and Secondary Assay for Modulators of Hemoglobin Beta Chain Splicing at IVS2 654 locus (AID 910);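 also: HeLa cells stably carrying EGFP split by mutant beta-globin IVS2-654 intron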
# Outline: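 HeLa cells stably expressing EGFP interrupted by β-globin IVS2-654 intron, seeded overnight in Opti-MEM/2% FCS, then treated 2 days at 37 °C. Restored splicing read as total peak GFP intensity per well by laser scanning cytometry (488 nm excitation, 500–520 nm emission); 500 nM antisense PNA as control.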
# [3] = Confirmation and Secondary Assay for Modulators of Hemoglobin Beta Chain Splicing at IVS2 705 locus (AID 930);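 also: HeLa cells stably expressing the EGFP-705 splicing reporter; GFP fluorescence per well restored by corrected splicing of the IVS2-705 intron in EGFP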
# Outline: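 First, HeLa EGFP-705 cells are seeded at 500/well in Optimem with 2% FCS and left overnight. Next, compound or DMSO is added for 2 days. Finally wells are laser-scanned and total peak GFP intensity scored.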
# [4] = qHTS Assay for Lipid Storage Modulators (AID 1519; calls by dose curve); settings: Drosophila S3 cells, BODIPY lipid droplet/cell ratio, laser cytometry, cells loaded with oleic acid; for activity change, negative = inhibition: at 57.5 µM (top of the series)
# Outline: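 Cells seeded at 5,000 per well were treated with compounds over a concentration series and loaded with oleic acid (400 uM, as added). Lipid droplet fluorescence (488 nm excitation, 500-530 nm channel) was read by laser-scanning cytometry and normalized to 20 uM Triacsin C.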
# [5] = molecular target: Ubiquitin carboxyl-terminal hydrolase 1 (Homo sapiens) (UniProt O94782); test: Inhibitors of USP1/UAF1: Pilot qHTS (AID 504865);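 also: rhodamine fluorescence freed from ubiquitin-rhodamine substrate followed over time; top concentration of the series differs between compounds; nearly all actives have a fitted effect of over 35% in size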
# Outline: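 1nM USP1/UAF1 + cpd, 15 min RT; start w/ Ub-Rho 150nM final; kinetic FL 480/540 nm, 6 reads q60 s. Buffer 50mM HEPES pH 7.8, 0.5mM EDTA, 1mM TCEP, 0.01% Tween-20, 0.1 mg/ml BSA.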
# [6] = molecular target: Cytochrome P450 3A4 (Homo sapiens) (UniProt P08684); test: qHTS Assay for Inhibitors and Substrates of Cytochrome P450 3A4 (AID 884); also: nearly all actives have a fitted effect of over 50% in size
# Outline: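 20 nM human CYP3A4 with 25 uM Luciferin-PPXE (at KM) in 200 mM KPO4, preincubated 10 min with compound; NADPH regeneration started a 60 min RT reaction. Luciferin detected by luminescence, normalized to 57 uM ketoconazole as full inhibition.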
# [7] = measured here: cell count channel max response
# [8] = measured here: lipid channel max response
# Sequence of Ubiquitin carboxyl-terminal hydrolase 1 (Homo sapiens) (O94782 whole entry, looked up): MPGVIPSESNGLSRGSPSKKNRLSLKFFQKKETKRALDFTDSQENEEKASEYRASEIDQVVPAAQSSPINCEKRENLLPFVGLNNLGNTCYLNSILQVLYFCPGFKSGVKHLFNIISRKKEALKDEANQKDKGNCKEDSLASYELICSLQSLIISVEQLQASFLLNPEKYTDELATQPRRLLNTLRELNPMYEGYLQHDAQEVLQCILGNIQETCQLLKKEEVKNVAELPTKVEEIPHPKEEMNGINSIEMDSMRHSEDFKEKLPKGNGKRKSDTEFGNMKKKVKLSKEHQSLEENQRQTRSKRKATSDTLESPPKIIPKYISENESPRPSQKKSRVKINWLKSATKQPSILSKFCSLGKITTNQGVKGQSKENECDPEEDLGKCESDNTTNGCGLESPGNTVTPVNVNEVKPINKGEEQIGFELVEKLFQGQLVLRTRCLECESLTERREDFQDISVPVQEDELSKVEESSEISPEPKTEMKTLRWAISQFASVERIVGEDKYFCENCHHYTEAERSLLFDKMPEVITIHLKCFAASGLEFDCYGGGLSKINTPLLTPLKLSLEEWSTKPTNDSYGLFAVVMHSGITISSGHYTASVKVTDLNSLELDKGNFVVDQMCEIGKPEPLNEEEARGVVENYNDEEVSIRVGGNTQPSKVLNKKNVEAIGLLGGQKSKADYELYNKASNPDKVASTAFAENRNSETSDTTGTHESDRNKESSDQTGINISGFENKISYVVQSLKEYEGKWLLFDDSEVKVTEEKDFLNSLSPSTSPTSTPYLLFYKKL
# Sequence of Cytochrome P450 3A4 (Homo sapiens) (P08684 whole entry, looked up): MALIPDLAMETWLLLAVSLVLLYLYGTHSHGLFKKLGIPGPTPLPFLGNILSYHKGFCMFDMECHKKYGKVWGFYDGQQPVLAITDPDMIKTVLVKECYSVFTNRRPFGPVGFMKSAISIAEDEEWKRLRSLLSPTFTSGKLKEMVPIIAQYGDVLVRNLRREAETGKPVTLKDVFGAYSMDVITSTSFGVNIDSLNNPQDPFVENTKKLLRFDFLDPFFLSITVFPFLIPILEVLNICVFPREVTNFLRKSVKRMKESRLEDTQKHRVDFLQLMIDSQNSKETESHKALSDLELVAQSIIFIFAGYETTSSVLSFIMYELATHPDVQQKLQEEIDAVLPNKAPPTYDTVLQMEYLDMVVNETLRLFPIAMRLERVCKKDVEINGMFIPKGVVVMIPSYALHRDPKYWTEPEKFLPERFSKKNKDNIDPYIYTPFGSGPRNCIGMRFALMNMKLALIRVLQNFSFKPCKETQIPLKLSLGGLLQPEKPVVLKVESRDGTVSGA
SMILES,Potency [1],Potency [2],Potency [3],"activity change, negative = inhibition [4]","max response [4, 7] [%]","max response [4, 8] [%]",Potency [5],Potency [6]
CC(C)=CCc1c(O)cc2oc(C)cc(=O)c2c1O,inactive,inactive,inactive,2.12% (inactive),-3.81,-0.981,inactive,–
CC(=O)OC1CC2C(C)(C)C=CC(=O)[C@@]2(C)C2CC[C@@]3(C)C(c4ccoc4)OC(=O)C4OC43[C@]12C (some centres not stated),inactive,inactive,inactive,5.35% (inactive),-8.35,-1.42,inactive,–
CC1CC2C3CCC4=CC(=O)C=C[C@]4(C)[C@@]3(Cl)C(O)C[C@]2(C)C1(OC(=O)c1ccco1)C(=O)CCl (some centres not stated),inactive,inactive,inactive,12.6% (inactive),-6.79,6.32,inactive,–
COC(=O)CC1C(C)(C)C2(O)OC34CC2C(=O)[C@@]1(C)C3CC[C@]1(C)C4=CC(=O)OC1c1ccoc1 (some centres not stated),inactive,inactive,inactive,4.29% (inactive),-0.136,8.19,inactive,–
CC(C)(O)CCC(O)[C@@](C)(O)C1CC[C@]2(O)C3=CC(=O)C4CC(O)C(O)C[C@]4(C)C3CC[C@]12C (some centres not stated),–,inactive,inactive,2.72% (inactive),-2.83,0.37,inactive,inactive
CCOC(=O)c1c(C)cc(O)c(C=O)c1O,inactive,inactive,inactive,7.6% (inactive),-4.41,3.24,inactive,–
C#C[C@@]1(O)CCC2C3CCC4=CC(=O)CCC4C3CC[C@@]21CC (some centres not stated),inactive,inactive,inactive,8.95% (inactive),17.8,32.9,inactive,–
COC(=O)c1cc(OC)c(=O)c2c(OC)c(OC)ccc2c1,inactive,inactive,inactive,6.06% (inactive),-2.75,7.78,inactive,–
Cc1c(O)cc(O)c2c(=O)c(-c3ccc(O)cc3)coc12,–,inactive,inactive,8.55% (inactive),16.6,28,inactive,inactive
CC12CCC3C(=CCc4cc(O)ccc43)C1CCC2=O (configuration not stated),inactive,inactive,inactive,5.72% (inactive),-12.9,-6.28,inactive,–
C=CC(C1=CC(=O)C=CC1=O)c1ccccc1 (configuration not stated),inactive,inactive,inactive,7.07% (inactive),8.2,16.8,inactive,–
COC(=O)c1c(C)cc(OC)cc1O,inactive,inactive,inactive,8.17% (inactive),10,23.5,inactive,–
CC(=O)OC1CC2C(C)(C)C(O)C=C[C@@]2(C)C2CC[C@@]3(C)C(c4ccoc4)OC(=O)C4OC43[C@]12C (some centres not stated),inactive,inactive,inactive,8.59% (inactive),21.3,29.9,inactive,–
CC(C)=CCOc1cc2oc(=O)ccc2cc1O,inactive,inactive,inactive,12.4% (inactive),-16.3,-2.91,inactive,–
CC(Oc1ccccc1)C(=O)NC1C(=O)N2C(C(=O)O)C(C)(C)S[C@@H]12 (some centres not stated),inactive,inactive,inactive,7.31% (inactive),11.7,21.7,inactive,–
O=C(/C=C/c1ccccc1)OC1CC(O)C2(O)C=CO[C@@H](OC3OC(CO)C(O)C(O)C3O)C12 (some centres not stated),inactive,inactive,inactive,3.28% (inactive),-10.8,7.13,inactive,–
CC1(C)CC2C1CCC1(C)OC2(C)CCC1O (configuration not stated),inactive,inactive,inactive,2.02% (inactive),12.1,15.9,inactive,–
COc1cc(-c2oc3cc(O)ccc3c(=O)c2O)ccc1O,inactive,inactive,inactive,-2.65% (inactive),-22.8,-26.5,inactive,–

SMILES,Potency [1],Potency [2],Potency [3],"activity change, negative = inhibition [4]","max response [4, 7] [%]","max response [4, 8] [%]",Potency [5],Potency [6]
CC1(C)OC2CC3C4CC(F)C5=CC(=O)C=C[C@@]5(C)[C@@]4(F)C(O)C[C@@]3(C)[C@]2(C(=O)CO)O1 (some centres not stated),inactive,inactive,inactive,3.9% (inactive),10.6,16.5,inactive,–
C=C[C@]1(C)CC(=O)[C@@]2(O)[C@@]3(C)C(O)CCC(C)(C)C3C(O)C(OC(C)=O)[C@@]2(C)O1 (some centres not stated),inactive,inactive,inactive,3.86% (inactive),19.4,25.9,inactive,–
COC(=O)/C(=C1\OC(=O)C(c2ccccc2)C1=O)c1ccccc1 (configuration not stated),inactive,inactive,inactive,5.87% (inactive),11.1,17.7,inactive,–
CC1(C)CC2C1CCC1(C)OC1CCC2(C)O (configuration not stated),inactive,inactive,inactive,-2.16% (inactive),-0.415,2.87,inactive,–
S=c1ccss1,inactive,inactive,inactive,7.62% (inactive),5.82,13.7,inactive,–
CC1(C)CC[C@]2(C)CC[C@@]3(C)C(=CCC4[C@@]5(C)CCC(O)C(C)(C)C5CC[C@@]43C)C2C1 (some centres not stated),–,inactive,inactive,3.54% (inactive),18,24.3,inactive,inactive
COc1cc(OC)c(C(C)=O)c(O)c1C,inactive,inactive,inactive,17% (inactive),5.25,27.6,inactive,–
O=C(CCc1ccc(O)cc1)c1c(O)cc(O)cc1O[C@H]1OC(CO)C(O)C(O)C1O (some centres not stated),inactive,inactive,inactive,6.17% (inactive),25.3,27.2,inactive,–
COc1ccc(-c2coc3cc(OC(C)=O)cc(OC(C)=O)c3c2=O)cc1,inactive,inactive,inactive,-2.95% (inactive),3.34,2.84,inactive,–
O=c1cc(-c2ccc(O)cc2)oc2cc(O)ccc12,inactive,inactive,inactive,10.6% (inactive),-4.61,5.18,inactive,–
CCCC1OC2CC3C4CCC5=CC(=O)C=CC5(C)C4C(O)CC3(C)[C@]2(C(=O)CO)O1 (some centres not stated),inactive,inactive,inactive,8.38% (inactive),24.3,37.9,inactive,–
CC(=O)OC1CC2C(C)(C)C(=O)[C@@H]3OC3[C@@]2(C)C2CC[C@]3(C)C(=CC(=O)OC3c3ccoc3)[C@]12C (some centres not stated),inactive,inactive,inactive,2.11% (inactive),18.2,25.7,inactive,–
C[C@]12C=CC(=O)C=C1CCC1C2C(=O)C[C@]2(C)C1CC[C@]2(O)C(=O)CO (some centres not stated),–,inactive,inactive,8.15% (inactive),19.1,31.9,inactive,–
CC1(C)CC23C(=O)CCC(O)C2(C)CCC13 (configuration not stated),inactive,inactive,inactive,0.112% (inactive),8.4,10.8,inactive,–
CC(=O)SC1CC2=CC(=O)CC[C@@]2(C)C2CC[C@@]3(C)[C@@H](CC[C@@]34CCC(=O)O4)C12 (some centres not stated),–,inactive,inactive,-11.4% (inactive),20.1,9.46,inactive,–
C#C[C@]1(O)CCC2C3CCC4=CC(=O)CCC4C3CC[C@@]21C (some centres not stated),–,inactive,inactive,3.02% (inactive),2.28,5.87,inactive,–
CC(C)C(C)/C=C/C(C)C1CCC2C3=CCC4CC(=O)CC[C@@]4(C)C3CC[C@]21C (some centres not stated),–,inactive,inactive,5.02% (inactive),-0.92,5.16,inactive,–
C[C@]12CCC3c4ccc(OS(=O)(=O)O)cc4CCC3C1CCC2=O (some centres not stated),–,inactive,inactive,9.98% (inactive),6.42,22.2,inactive,–
